Out of some 69,000 compounds screened, about 8,600 (12%) showed an effect of 50% or more. The sample as a whole holds a higher share of strong results than the screen did.

For this experiment, the system named is Plasmodium berghei. Kind of experiment: Screen against P. berghei liver stage (PbLuc), transformed with Luciferase, at 10uM. To be noted: tested at 10 uM. Type of experiment: functional, HepG2.
On to `O=C(c1cc(F)ccc1Br)N1CCN(C(=O)C2CC2)CC1`, for which the INHIBITION was determined as 12.9%.

`NC(=O)CCN1CCc2onc(-c3ccccc3F)c2C1`: the INHIBITION was -62.1%.

Consider `O=C(CN1CCCCC1=O)N1CCC2(CC1)[C@H](O)C[C@@H]2O`, for which the INHIBITION was 44%.

For the compound `O=C(OCC1CCCN1)c1cccc(NC(=O)c2ccco2)c1` (centres undefined), the INHIBITION was -142%.

For the compound `O=C(N1CCOCC1)[C@@]12CCO[C@@H]1CCN(CCN1CCCCC1)C2`, the INHIBITION turned out to be -22.9%.

For `CC(=O)N1CCC2(CCCN(S(=O)(=O)c3ccccc3)C2)C1` (centres undefined), the INHIBITION is -60.3%.

`CC(C)(C)CN[C@@H]1CO[C@H](CNC(=O)C2CCCC2)[C@H]1O`: the INHIBITION came to 51%.

Consider `O=C(C[C@@H]1COC[C@H]2CN(CC3CCOCC3)C[C@@H]12)N1CCCCO1`, for which the INHIBITION is 76.4%.

On to `Cc1nc(-n2nc(-c3cccs3)cc2N)[nH]c(=O)c1C`, for which the INHIBITION is 50.9%.

As to `Cn1cc([C@@H]2CN(S(=O)(=O)c3cccs3)C[C@H]2N)c2ccncc21`, the INHIBITION was determined as 41.9%.

For the compound `Cc1ccoc1C(=O)N1C[C@H](OCC2CC2)[C@H]2OCCC[C@H]21`, the INHIBITION stood at -31%.

In the case of `CN(C)S(=O)(=O)N1CC[C@]2(C[C@@H](OCC3CC3)CO2)C1`, the INHIBITION was 57.1%.

For `Cc1ccc(S(=O)(=O)N2C[C@H]3C[C@H](NC(=O)c4ccccn4)[C@H]3C2)cc1`, the INHIBITION is reported as 92.9%.

As for `CCN(Cc1cscn1)CC1(C)Cc2c(N)nc(N)nc2O1` (centres undefined), the INHIBITION is 33.85%.

For `CCOc1ccccc1CNCC1CCN(CC(C)O)CC1` (centres undefined), the INHIBITION was determined as 28.7%.

In the case of `N[C@H]1CCCN(S(=O)(=O)c2ccc(C(=O)NCC(F)F)cc2)C1`, the INHIBITION is recorded as 66.1%.

Consider `CCCOc1ccc(CNCCn2cccn2)cc1`, for which the INHIBITION is given as 30.5%.

On to `N#Cc1cccc(N2CC3(CCN(C(=O)c4ccnnc4)C3)CC2=O)c1` (centres undefined), for which the INHIBITION was -13.1%.

In the case of `O=C1NCC[C@]12CN(Cc1cccnc1)C[C@H]2c1ccccc1`, the INHIBITION stood at -3.77%.

`Cc1nnc([C@@H]2CC[C@@H]3[C@@H](CCN3C3CCC3)O2)o1`: the INHIBITION was 23.3%.

For the compound `Cc1nc(N2CCOCC2)ncc1-c1cc(O)nc(N2CCCCC2)n1`, the INHIBITION is listed as 20.9%.

With `Cc1csc(C(C#N)C(=O)NCc2cccnc2)n1` (centres undefined), the INHIBITION was determined as 26.5%.

For `Cc1[nH]ncc1CCCNC(=O)Nc1ccc(C#N)cc1`, the INHIBITION is recorded as -70.3%.

Take `CN(C)C(=O)C1CCN(c2cncc(-n3cccn3)n2)CC1`: the INHIBITION was 41.4%.

Regarding `CC1CCCCN1c1nc2c(c(=O)[nH]1)CCN(Cc1ccccc1O)C2` (centres undefined), the INHIBITION is recorded as 23.4%.

`Cc1nn(C(C)C)c2cnn(CC(=O)N3CCN(C)CC3)c12`: the INHIBITION was 21.7%.

Regarding `CN(C)Cc1cnc2n1CCN(C(=O)Cc1ccc(F)cc1)CC2`, the INHIBITION is reported as 52.6%.

As to `CC1=N[C@@]2(CC[C@@H]3CN(CC(C)C)C[C@@H]32)C(=O)N1CC(C)C`, the INHIBITION worked out at 39.2%.

As to `Cc1ccc(-n2nnc(C(=O)NCC3(CO)CC3)c2C2CC2)cc1`, the INHIBITION was 33.3%.

For `CC(C)c1nnc(NC(=O)C2CSCN2C(=O)C2CCC2)s1` (centres undefined), the INHIBITION turned out to be 61.2%.

On to `O=C(CC1CCCC1)N1CCC2(CC1)[C@H](O)C[C@@H]2O`, for which the INHIBITION is recorded as 33.4%.

For `CNCc1nc(-c2ccc3c(c2)OCO3)c[nH]1`, the INHIBITION is recorded as 8.4%.

Consider `Cc1occc1C(=O)N1CCC2(CCCN(Cc3nccs3)C2)C1` (centres undefined), for which the INHIBITION was -58.3%.

For `CNc1ncc(C(=O)N[C@H]2CN(CCCSC)C[C@@H]2C2CC2)cn1`, the INHIBITION is listed as 1.71%.

`O=C(c1cccs1)N1CCCC(c2cc(C(F)F)n3ncnc3n2)C1` (centres undefined): the INHIBITION is given as 40%.

Regarding `COCCN1CCC(CN(CC2CCCO2)C(=O)C2CCOCC2)CC1` (centres undefined), the INHIBITION turned out to be 29.9%.

In the case of `CN1CCC(c2nccnc2Nc2cnccn2)CC1`, the INHIBITION is 9.98%.

For the compound `CN(Cc1cn2c(n1)CN(Cc1ccc(F)cc1)CC2)Cc1ccco1`, the INHIBITION amounted to 59%.

Turning to `CC/C=C(/C)C(=O)NS(=O)(=O)c1ccc(C#N)cc1C(F)(F)F`, the INHIBITION is given as -7.53%.

For `COCc1nnc(C(=O)N2CC(N3CCCCC3)C2)o1`, the INHIBITION stood at 10.6%.

On to `CCC(=O)N1CCC2(CC1)CC(CC(N)=O)c1ccc(F)cc12` (centres undefined), for which the INHIBITION is on record as -26.5%.

Regarding `CN(C)c1ccc(CNC(=O)Nc2ccc(S(=O)(=O)C(F)F)cc2)cc1`, the INHIBITION came to -3.99%.

Regarding `Cc1nc(CN2CCCC(Nc3ncnc4ccsc34)C2)no1` (centres undefined), the INHIBITION is recorded as 79.1%.

`CC(C)OCc1ncn2c1CN(Cc1nccs1)CCC2`: the INHIBITION was 46.2%.

With `OCCc1ncnn1Cc1cccc(Cl)c1`, the INHIBITION was 0.426%.

`O=C(COCc1ccccc1Cl)Nc1ccnn1CC1CCOC1` (centres undefined): the INHIBITION is recorded as 42.1%.

In the case of `O=C(NCCNc1ncccn1)C1CCN(C(=O)N2CCCC2)CC1`, the INHIBITION is given as -33.9%.

Take `O=C(NCc1cncc2c1CCN(Cc1ccccc1)C2)C1CC1`: the INHIBITION turned out to be -27.9%.

Take `Cc1cc(C(=O)N2CCCC(n3cccn3)C2)c(C)n1C1CC1` (centres undefined): the INHIBITION amounted to 5.7%.

As for `CC(=O)CCC(=O)N1CCC2(CC1)N=C(CCC(C)C)NC2=O`, the INHIBITION stood at -40.7%.

In the case of `CN1C(=O)CC(C(=O)O)C12CCN(Cc1cc(Cl)ccc1F)CC2` (centres undefined), the INHIBITION came out at 50.5%.

As for `Cc1cc(C(=O)N2CCCC2)ccc1NCC(=O)N1CCOCC1`, the INHIBITION is on record as 7.67%.

For `CCn1c(N)nc2cc(C(=O)NCCc3ccncc3)cnc21`, the INHIBITION is -20%.

Turning to `CN1C(=O)C2(CCN(CC3CCC3)C2)c2ccccc21` (centres undefined), the INHIBITION was found to be 88.2%.

`Cc1cc(C)nc(-n2nc(C)c3c2NC(=O)CSC3c2cnn(C)c2)n1` (centres undefined): the INHIBITION came out at 88.8%.

`Cn1ccnc1CNC(=O)c1ccnc(C2CCNCC2)c1`: the INHIBITION is -12.4%.

Consider `CS(=O)(=O)NC1CCN(Cc2coc(-c3ccccc3)n2)CC1`, for which the INHIBITION is on record as 30.4%.

For `COc1ccc2c(OCC(=O)NCC(F)(F)F)ccnc2c1`, the INHIBITION was found to be -121%.

With `COc1ccc(CN2C[C@@H]3OCCN(CCN4CCCC4)[C@@H]3C2)cc1`, the INHIBITION turned out to be 82.3%.

Turning to `Cc1nc(CNCc2ccc(N3CCN(C)CC3)nc2)cs1`, the INHIBITION stood at 29.1%.

Take `CC(=O)NCC1CCN(C(=O)c2c[nH]c3cc(Cl)ccc23)CC1`: the INHIBITION came to 35.3%.

On to `CNC(=O)C1Cn2ccnc2C2(CCN(Cc3cccc(C)n3)CC2)O1` (centres undefined), for which the INHIBITION turned out to be 29.6%.

On to `CN(C)CC(=O)N1C[C@@H]2CC[C@H](Oc3ccccc3Cl)[C@@H]2C1`, for which the INHIBITION is listed as 37.5%.

As to `CCN1CC[C@@]2(C(=O)N3CCOCC3)CCN(C(=O)NC)CC[C@@H]12`, the INHIBITION is listed as -19.6%.

Values taken from ChEMBL document CHEMBL4513216, “Probing the Open Global Health Chemical Diversity Library for Multistage-Active Starting Points for Next-Generation Antimalarials” (ACS Infect Dis, 2020).
